Inconclusive results are not listed. Calls of active or inactive are those of the source. Rule for the calls, unless noted: active = hit-call score of the fitted dose curve at least 0.9, where 1 is the maximum; inconclusive = response in the unintended direction; inactive = score below 0.9.
Experiments:
SERPINA7 (gene 6906) = test: CCTE_GLTED_hTBG: CCTE's human Thyroxine-binding Globulin (TBG) Inhibition Assay, Great Lakes Toxicology and Ecology Division (GLTED) Lab (AID 2284343);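 note: active chemicals lower fluorescence versus DMSO baseline by displacing probe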
Procedure, shortened: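 Human thyroxine-binding globulin was exposed to each chemical for 2 hours, during which the ANSA probe could be displaced. Fluorescence was then measured at 380/475 nm, and loss of signal was analysed relative to DMSO.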

[1] = TAMU_PeakParms_SingleDonor1434_Asystole: Texas A&M University (TAMU) 1.5-hr Human Induced Pluripotent Stem Cell (iPSC)-derived Cardiomyocytes Calcium (Ca+2) Flux Assay for Cardiotoxicity: Asystole (quiescence of beating) (AID 2284328)
Procedure: TAMU_PeakParms is a cell-based, multiplexed-readout assay that uses iPSC-derived cardiomyocytes with measurements taken at 1.5 hours after chemical dosing in a microplate: 384-well plate.TAMU_PeakParms_SingleDonor1434_Chronotopy is a phenotype derived from the peak.freq.avg parameter and uses an EC95 as its POD (95% decrease in beat rate, compared to controls). Peak.Freq.Avg measures the average peak frequency, in beats per second, using Fluorescence intensity as a functional reporter from Calcium (Ca+2) flux assay technology. There is no preprocessing performed on the data used to model this phenotype.Data from the assay component TAMU_PeakParms_SingleDonor1434_Asystole was analyzed into 1 assay endpoint. This assay endpoint, TAMU_PeakParms_SingleDonor1434_Asystole, was analyzed in the positive analysis fitting direction relative to DMSO as the negative control and baseline of activity. Using a type of functional reporter, loss-of-signal activity can be used to understand changes in the cardiac function. To generalize the intended target to other relatable targets, this assay endpoint is annotated to the cardiomyocyte function intended target family, where the subfamily is cessation of beating. […]

[2] = IUF_NPC1_cytotoxicity_72hr: Cytotoxicity Assessment at 72 hours in the Leibniz Research Institute for Environmental Medicine (IUF) Neural Progenitor Cell Proliferation Assay (NPC1) (AID 2284332);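 note: rising LDH signal means more cytotoxicity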
Procedure: IUF_NPC1 is a cell-based, multiplexed assay that uses hNPC, a human primary neural progenitor cells, with measurements taken at 72 hours after chemical dosing in a 96-well plate. Human neural progenitor cells (hNPC) are generated from human fetal brain cortex at gestational week (GW) 16-19. Grown in suspension culture and under proliferative conditions (proliferation media and growth factors), these cells represent neural progenitor cell proliferation. In the NPC1 assay, hNPC's are exposed to the test compound for 72h. Cell proliferation is assessed as an increase in sphere area using automated phase contrast imaging and as incorporation of Bromodeoxyuridine (BrdU) during DNA synthesis using a luminescence-based cell proliferation ELISA. In parallel, the cell viability is assessed using an alamar blue viability assay and the cytotoxicity using a lactate dehydrogenase dependent membrane integrity assay.IUF_NPC1_cytotoxicity_72hr is one of 4 assay components measured from the IUF_NPC1 assay. It is designed to measure cytotoxicity at 72 hrs due to loss of membrane integrity. LDH measurements are performed from medium supernatants of each well and are based on the reduction of resazurin to resorufin measured as fluorescence signal (relative fluorescence unit) in a multiplate reader. […]

[3] = CCTE_Mundy_HCI_iCellGluta_NOG_NeuriteLength: CCTE's Neurite Outgrowth Assay in iCellGluta cells for Neurite Length, Mundy Lab (AID 2284318)
Procedure, shortened: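 Automated high-content imaging of betaIII-tubulin (Alexa Fluor-488) and Hoechst-stained cells gave neurite length, normalized to the DMSO baseline.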

[4] = CCTE_Mundy_HCI_iCellGluta_NOG_NeuronCount: CCTE's Neurite Outgrowth Assay in iCellGluta cells for Neuron Count, Mundy Lab (AID 2284340);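 note: cells fixed about 48 h after compound addition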
Procedure, shortened: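 Neuron count read by automated high-content imaging of Hoechst 33342 and betaIII-tubulin/Alexa Fluor-488 labelling in human iPSC glutamatergic neurons. Activity fitted relative to DMSO.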

[5] = CCTE_Mundy_HCI_iCellGluta_NOG_NeuriteCount: CCTE's Neurite Outgrowth Assay in iCellGluta cells for Neurite Count, Mundy Lab (AID 2284342);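 note: chemical exposure about 48 hours starting 2 hours after plating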
[6] = Tanguay_ZF_120hpf_MO24: Oregon State University Tanguay Lab 24 Hour Post-fertilization zebrafish Assay for Mortality (AID 2284389; active = hit-call score of the fitted dose curve at least 0.9, where 1 is the maximum; inactive = score below 0.9)
Procedure, shortened: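 Embryo death at 24 hpf was recorded as present or absent in Tropical 5D zebrafish, dechorionated at 4 hpf and dosed statically from 6 hpf (28C, 0.64% DMSO); 5 uM trimethyltin chloride served as positive control.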

[7] = CCTE_Deisenroth_5AR_NBTE_donor: CCTE's 5alpha-reductase NanoBRET Target Engagement Assay […], Deisenroth Lab (AID 2284319; active = hit-call score of the fitted dose curve at least 0.9, where 1 is the maximum; inactive = score below 0.9); conditions: actives raise or lower the signal
Procedure, shortened: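 HEK293T cells were reverse transfected with an SRD5A2-NanoLuc vector for 20 h, exposed to test chemical (8 points, 10 nM - 29.9 uM) for 3 h, then testosterone tracer for 2 h more. Donor luminescence (460 nm) was read; bidirectional fit versus DMSO.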

[8] = CCTE_Deisenroth_5AR_NBTE_acceptor: CCTE's 5alpha-reductase NanoBRET Target Engagement Assay - Autofluorescence Screen, Deisenroth Lab (AID 2284321; active = hit-call score of the fitted dose curve at least 0.9, where 1 is the maximum; inactive = score below 0.9;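 note: compound fluorescence in the acceptor channel under 460 nm excitation flags autofluorescence artifacts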); conditions: actives raise or lower the signal
Procedure, shortened: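 Chemicals diluted to a nominal 100 uM in DMSO were scanned at 460 nm excitation. Samples were read in three independent runs (n=3). Gain or loss of acceptor signal was fitted relative to DMSO.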

SRD5A2 (gene 6716) = test: CCTE_Deisenroth_5AR_NBTE_ratio: CCTE's 5alpha-reductase NanoBRET Target Engagement Assay - Ratio, Deisenroth Lab (AID 2284322; active = hit-call score of the fitted dose curve at least 0.9, where 1 is the maximum; inactive = score below 0.9); conditions: actives raise or lower the signal
Procedure, shortened: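 HEK293T cells transiently expressing an SRD5A2-NanoLuc fusion (20 h post-transfection) were exposed to test chemical (10 nM - 29.9 uM, 8 points) for 3 h, then testosterone tracer for a further 2 h. Acceptor/donor BRET ratio was fitted bidirectionally against DMSO baseline.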

In the case of `CCCCC(CC)COP(=O)(O)OCC(CC)CCCC` (stereo not given), the AC50 (SERPINA7 (gene 6906)) is reported as 2.42 µM (active).
With `OC[C@@H](O)[C@@H](O)[C@H](O)[C@@H](O)CO` the outcome [1] was “inactive” and the outcome [2] was “inactive”.
With `O=C(O)C(F)(F)C(F)(F)C(F)(F)F` the outcome [3] was “inactive”, the outcome [4] was “inactive” and the outcome [5] was “inactive”. The outcome [6] was “inactive”.
For `N=C(N)C(F)(F)C(F)(F)C(F)(F)C(F)(F)C(F)(F)C(F)(F)C(F)(F)F`, the outcome [3] was “inactive”, the outcome [4] was “inactive” and the outcome [5] was “inactive”. The outcome [6] was “inactive”.
With `CC(CCl)OP(=O)(OC(C)CCl)OC(C)CCl` (stereo not given) the outcome [3] was “inactive”, the outcome [2] was “inactive” and the outcome [4] was “inactive”. The outcome [5] was “inactive”.
With `C=C(C)C(=O)OCC(F)(F)C(F)(F)C(F)(F)F` the outcome [3] was “inactive”, the outcome [4] was “inactive” and the outcome [5] was “inactive”. For the same molecule, the outcome [6] was “inactive”.
For `O=C(O)C(F)(F)C(F)(F)C(F)(F)C(F)(F)C(F)(F)C(F)(F)C(F)(F)C(F)(F)Cl`, the outcome [3] was “inactive”, the outcome [4] was “inactive” and the outcome [5] was “inactive”. For the same molecule, the AC50 (SERPINA7 (gene 6906)) was 62.6 µM (active) and the outcome [6] was “inactive”.
For `CCN(Cc1cccc(S(=O)(=O)O)c1)c1ccc(C(=C2C=CC(=[N+](CC)Cc3cccc(S(=O)(=O)O)c3)C=C2)c2ccc(O)cc2S(=O)(=O)[O-])cc1`, the outcome [7] was “inactive”, the AC50 [8] was 1.52 µM (active) and the AC50 (SRD5A2 (gene 6716)) was 1.56 µM (active). The AC50 (SERPINA7 (gene 6906)) was 25.4 µM (active).
For `C=CC(=O)OCC(F)(F)C(F)(F)C(F)(F)C(F)(F)COC(=O)C=C`, the outcome [3] was “inactive”, the outcome [4] was “inactive” and the outcome [5] was “inactive”. The AC50 (SERPINA7 (gene 6906)) was 18.2 µM (active) and the AC50 [6] was 28.3 µM (active).
In the case of `FC(F)(F)C(F)(F)C(F)(F)C(F)(F)C(F)(F)CCI`, the AC50 (SERPINA7 (gene 6906)) is reported as 27 µM (active) and the outcome [6] is reported as “inactive”.
For `C=C(C)C(=O)OCCC(F)(F)C(F)(F)C(F)(F)C(F)(F)C(F)(C(F)(F)F)C(F)(F)F`, the outcome [6] was “inactive”.
In the case of `O=C(Cl)C(F)(F)C(F)(F)C(F)(F)C(F)(F)C(F)(F)C(F)(F)C(F)(F)C(F)(F)F`, the AC50 (SERPINA7 (gene 6906)) is reported as 14.9 µM (active).
For `OCCCC(F)(F)C(F)(F)C(F)(F)C(F)(F)C(F)(F)C(F)(F)C(F)(F)F`, the outcome [3] was “inactive”, the outcome [4] was “inactive” and the outcome [5] was “inactive”. For the same molecule, the outcome [6] was “inactive”.
For `O=S(=O)(O)c1ccc2ccccc2c1`, the AC50 (SERPINA7 (gene 6906)) was 24.5 µM (active).
With `OCC(F)(F)C(F)(F)C(F)(F)C(F)F` the outcome [3] was “inactive”, the outcome [4] was “inactive” and the outcome [5] was “inactive”. The outcome [6] was “inactive”.
For `OCC(F)(F)C(F)(F)C(F)(F)F`, the outcome [3] was “inactive”, the outcome [4] was “inactive” and the outcome [5] was “inactive”. For the same molecule, the outcome [6] was “inactive”.
With `CC(Cc1ccc(O)c(O)c1)C(C)Cc1ccc(O)c(O)c1` (stereo not given) the AC50 [7] was 64.7 µM (active), the AC50 [8] was 50 µM (active) and the AC50 (SRD5A2 (gene 6716)) was 93.7 µM (active). For the same molecule, the AC50 (SERPINA7 (gene 6906)) was 7.96 µM (active).
In the case of `FC(F)(F)C(F)(F)C(F)(F)C(F)(F)CCI`, the outcome [3] is reported as “inactive”, the outcome [4] is reported as “inactive” and the outcome [5] is reported as “inactive”. The AC50 (SERPINA7 (gene 6906)) was 46.7 µM (active) and the outcome [6] was “inactive”.
In the case of `O=P(O)(O)OCCC(F)(F)C(F)(F)C(F)(F)C(F)(F)C(F)(F)C(F)(F)F`, the outcome [3] is reported as “inactive”, the outcome [4] is reported as “inactive” and the outcome [5] is reported as “inactive”. The outcome [6] was “inactive”.
For `O=C(O)C(F)(F)C(F)(F)OC(F)(F)F`, the outcome [3] was “inactive”, the outcome [4] was “inactive” and the outcome [5] was “inactive”. The outcome [6] was “inactive”.
For `FC(F)(F)C(F)(F)C(F)(F)CI`, the outcome [3] was “inactive”, the outcome [4] was “inactive” and the outcome [5] was “inactive”. The outcome [6] was “inactive”.
With `FC(F)(F)C(F)(F)C(F)(F)C(F)(F)C(F)(F)C(F)(F)C(F)(F)C(F)(F)F` the outcome [3] was “inactive”, the outcome [4] was “inactive” and the outcome [5] was “inactive”. The outcome [6] was “inactive”.
With `O=C(CC(=O)C(F)(F)C(F)(F)F)C(F)(F)F` the outcome [3] was “inactive”, the outcome [4] was “inactive” and the outcome [5] was “inactive”. The outcome [6] was “inactive”.
In the case of `O=C(O)C(F)(F)C(F)(F)F`, the outcome [6] is reported as “inactive”.
With `O=C(OCCOCCOCCOC(=O)c1ccccc1)c1ccccc1` the outcome [7] was “inactive”, the outcome [8] was “inactive” and the outcome (SRD5A2 (gene 6716)) was “inactive”.
In the case of `FC(F)(F)C(F)(F)C(F)(F)C(F)(F)C(F)(F)C(F)(F)C(F)(F)C(F)(F)CCS`, the outcome [3] is reported as “inactive”, the AC50 [4] is reported as 5 µM (active) and the outcome [5] is reported as “inactive”. For the same molecule, the outcome [6] was “inactive”.
With `FC(F)(F)C(F)(F)C(F)(F)C(F)(F)C(F)(F)C(F)(F)CC1CO1` (stereo not given) the outcome [3] was “inactive”, the outcome [4] was “inactive” and the outcome [5] was “inactive”. For the same molecule, the outcome [6] was “inactive”.
For `CC(C)(C)C(=O)CC(=O)C(F)(F)C(F)(F)C(F)(F)F`, the outcome [4] was “inactive”, the outcome [5] was “inactive” and the outcome [6] was “inactive”.
With `C=CC(F)(F)C(F)(F)C(F)(F)C(F)(F)C(F)(F)C(F)(F)C(F)(F)C(F)(F)C=C` the outcome [6] was “inactive”.
For `Cc1ccc(S(=O)(=O)OCC(F)(F)C(F)(F)C(F)(F)C(F)(F)C(F)(F)C(F)F)cc1`, the outcome [6] was “inactive”.
In the case of `O=C(O)C(F)(F)C(F)(F)C(F)(F)C(F)(F)C(F)(F)C(F)(F)C(F)(F)C(F)(F)C(F)(F)C(F)F`, the outcome [6] is reported as “inactive”.
With `C=C(C)C(=O)OCC(F)(F)C(F)(F)C(F)(F)C(F)(F)C(F)(F)C(F)(F)C(F)(F)F` the outcome [6] was “inactive”.
In the case of `O=S(=O)(O)C(F)(F)C(F)(F)C(F)(F)C(F)(F)C(F)(F)C(F)(F)C(F)(F)F`, the outcome [6] is reported as “inactive”.
In the case of `O=C(O)C(F)(OC(F)(F)C(F)(OC(F)(F)C(F)(OC(F)(F)C(F)(F)C(F)(F)F)C(F)(F)F)C(F)(F)F)C(F)(F)F` (stereo not given), the outcome [6] is reported as “inactive”.
